Shown is part of a subset that was picked to be rich in hits.
Sm TGR inh = inhibitors of Schistosoma mansoni thioredoxin glutathione reductase; Q962Y6; purified TGR, DTNB reduction, TNB absorbance 405 nm; Potency, µM (series often up to 114 µM), most hits filed as inhibitors; hit rate 3% among 360,000; AID 485364; further: nearly all actives have a fitted effect of over 60% in size
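TGR 20 nM + NADPH 100 uM (dispensed conc.), cpd preinc 15 min RT; start with NADPH (500 uM addition) then DTNB (15 mM addition). Kinetic TNB absorbance, 405 nm filter. Four-parameter Hill fit across titration.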
Cycloheximide cs = affects cycloheximide protein synthesis inhibition readout, counter-screen; cell reporter, cycloheximide protein synthesis inhibition counterscreen; max response, %; AID 2314; hit rate 12% among 300,000; in the data active means max response mostly above about 13%, no sharp cut-off; inactive means mostly below about 14%; further: read at 38.3 µM for the half of the compounds with a filed dose
LmPK inhibitor = inhibitors of Leishmania mexicana pyruvate kinase | AID 1721 | Q27686 | Potency, µM (highest dose often 57.5 µM), hits mostly inhibitors | hit rate 0.37% among 290,000 | purified LmPK, Kinase-Glo ATP luminescence, 1 h
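ATP generated from ADP (0.1 mM) and PEP (0.5 mM) by 0.1 nM LmPK over 1 h at room temperature (pH 7.2 imidazole buffer) was detected by coupled luciferase luminescence. Values were normalized to uninhibited and no-enzyme wells.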
Giardia FBPA inh = Giardia lamblia aldolase inhibition. purified Giardia FBPA. Potency, µM (top dose mostly 59.6 µM), usual class: inhibitors. hit rate 0.71% among 290,000. AID 2451; further: nearly all actives have a fitted effect of over 55% in size
Target sequence (A8B2U2 whole entry, looked up): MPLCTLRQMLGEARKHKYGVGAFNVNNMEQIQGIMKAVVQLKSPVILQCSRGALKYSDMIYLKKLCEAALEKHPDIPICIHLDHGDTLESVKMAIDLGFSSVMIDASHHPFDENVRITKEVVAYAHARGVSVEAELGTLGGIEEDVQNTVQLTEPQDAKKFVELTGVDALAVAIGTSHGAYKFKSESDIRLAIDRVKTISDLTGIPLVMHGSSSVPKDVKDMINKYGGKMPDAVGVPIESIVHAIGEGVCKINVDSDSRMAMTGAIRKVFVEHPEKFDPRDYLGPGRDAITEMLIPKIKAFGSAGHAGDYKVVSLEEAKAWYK
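40 nM FBPA preincubated 10 min at RT with compound (up to 57.5 uM final), then substrate plus GAPDH/TPI/NAD/arsenate coupling and diaphorase/resazurin added. Fluorescence read after 20 min at RT, 525/598 nm.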
Tb PYK inh = inhibitors of Trypanosoma brucei pyruvate kinase | Q57TT1 | TbPYK enzyme, Kinase-Glo Plus ATP luminescence, 45 min | Potency, µM (highest dose often 76.8 µM), usual class: inhibitors | hit rate 0.12% among 410,000 | AID 624173; further: nearly all actives have a fitted effect of over 50% in size
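Enzyme and substrate buffer are dispensed first and compound is pin-transferred. ADP at 130 uM final then starts the reaction, which runs 45 min at room temperature. Detection reagent is added for 10 min before luminescence is imaged.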
Shiga toxin inh = inhibitors of Shiga toxin in Vero cells; Vero cells, Shiga toxin protein synthesis inhibition reporter; AID 2315; inhibition, % at 38.7 µM; hit rate 9.2% among 290,000; in the data active means inhibition mostly above about 28%, no sharp cut-off; inactive means mostly below about 43%
A number is an active result; 0 = inactive; ? = inconclusive; - = no result given; [ ] = another dose, or the depositor's remark. Unless noted, the call rests on the fitted dose curve; in most records, active means well fitted curve in the direction sought with a large enough effect; inconclusive means small, poorly fitted or top-dose-only effect, or another doubt; inactive means no such curve, though single readings can be large; an effect the other way counts as inactive or inconclusive.

SMILES	Sm TGR inh	Cycloheximide cs	LmPK inhibitor	Giardia FBPA inh	Tb PYK inh	Shiga toxin inh
COC(=O)c1ccc(NC(=O)Cn2nnc3ccccc32)cc1	0	38	0	0	0	67
CCOc1ccccc1NC(=S)Nc1ccc(S(N)(=O)=O)cc1	14.1µM	0	0	0	0	0
COC(=O)c1ccc(-c2n[nH]c(=O)c3ccccc23)cc1	0	0	0	0	0	0
O=C(Nc1ccc(Cl)cc1)NC1CCCCNC1=O (stereo not drawn)	0	28	0	0	0	46
COc1ccc(C)cc1NC(=O)CSc1ccc(-c2ccco2)nn1	?	0	0	-	?	0
Cc1nnc(N/N=C/c2ccc([N+](=O)[O-])cc2)n1N	0	0	0	15.8µM	0	0
CCc1c(C)nc(SCC(=O)Nc2ccc3c(c2)OCCO3)[nH]c1=O	0	0	0	0	0	0
Cc1ccc(-c2csc(NC(=O)c3ccccc3F)c2C(=O)O)cc1	0	39	0	0	0	100
c1cncc(CNc2ccc3c(c2)OCO3)c1	16µM	0	0	?	?	0
Cc1ccc(/C=N/NC(=O)c2cccnc2)s1	0	18.4	0	0	0	58.4
Cc1ccc(-c2cc3nn(-c4ccccc4)c(N)c3c(=O)o2)cc1	0	40	0	0	0	76
CC(/C=C/c1ccc(N(C)C)cc1)=N/N=C1/NC(=O)CC(C(=O)Nc2ccc(Cl)cc2)S1 (stereo not drawn)	0	48	0	0	0	60
N#Cc1c(-c2ccco2)cc(-c2cccnc2)nc1N	11µM	0	0	?	0	0
Cc1ccc(OCc2ccc(C(=O)NN)o2)c([N+](=O)[O-])c1	0	37	0	0	0	0
Cc1ccc(OC(=O)c2cccc([N+](=O)[O-])c2)c(-n2nc3ccccc3n2)c1	0	27	0	0	0	0
O=C(Nc1ccccc1)c1cccc(-c2nnc(-c3ccccc3)o2)c1	0	17.2	0	0	0	0
CN(C)c1ccc(/C=C/C(=O)c2ccccc2O)cc1	0	40.3	0[11.5 µM]	0	0	0
CCNc1ccc(-c2nc(-c3ccncc3)no2)cc1[N+](=O)[O-]	0	-	-	-	0	-
Nc1c(Cl)cc2c(c1Oc1ccccc1)C(=O)c1ccccc1C2=O	0	29	0	0	0	0
O=C(NCCc1ccccc1)c1ccc([N+](=O)[O-])cc1	0	0	0	-	0	0
Cc1cccc(Cn2ncc(Cl)c(Cl)c2=O)c1	0	24	0	0	0	0
COc1cc(NC(=O)CC(C)n2ccnc2)cc(OC)c1 (stereo not drawn)	0	0	0	0	0	0
Cc1c(Cl)cn2c(=O)cc(CN3CCN(c4ccc(F)cc4)CC3)nc2c1Cl	50.1µM	0	0	0	-	0
Cc1ccc(-c2cn3c(n2)sc2cc(C(=O)N4CCCCC4)ccc23)cc1	0	-	-	-	0	-
COc1ccc(CNC(=O)C(=O)NCC(c2cccs2)S(=O)(=O)c2ccc(F)cc2)cc1 (stereo not drawn)	0	-	-	-	0	-
SMILES	Sm TGR inh	Cycloheximide cs	LmPK inhibitor	Giardia FBPA inh	Tb PYK inh	Shiga toxin inh
O=[N+]([O-])c1cccc(-c2ccc(C(=S)N3CCOCC3)o2)c1	-	39	0	?	0	72
O=C(COc1cccc(Cl)c1)Nc1ccc2c(c1)CCC2	0	38.1	0	0	0	77.9
COc1cccc(-c2nc(NCc3cccs3)c3ccccc3n2)c1	-	-	-	0	-	-
COc1cc(NC(=O)NC(C)c2c(-n3cccc3)sc3c2CCN(C)C3)cc(OC)c1 (stereo not drawn)	0	-	-	-	0	-
CCOC(=O)C(C)Sc1nnc(-c2c[nH]c3ccccc23)n1C (stereo not drawn)	0	0	0	0	0	0
CCOCCCNC(=S)Nc1ccc(Br)cc1Cl	?	12.2	0	0	0	0
COc1ccc(NC(=O)C2CC(=O)N/C(=N/N=C/c3ccccc3)S2)cc1 (stereo not drawn)	0	0	0	0	0	0
O=C1CC(SCCO)C(=O)N1c1ccccc1 (stereo not drawn)	0	0	0	0	0	0
Oc1ccccc1CNc1ccc2c(c1)OCCO2	?	41	0	0	0	67
O=C(Cn1cc(C(=O)C(F)(F)F)c2ccccc21)NCc1ccco1	0	47	0	0	0	0
CCNc1ncc2ncc(=O)n(C)c2n1	-	-	-	0	0	-
CCOc1ccc(-c2cc3c(=O)n(Cc4nc(-c5ccccc5OCC)oc4C)ccn3n2)cc1Cl	0	-	-	-	0	-
COc1ccc(-c2nnc(SCc3csc(N)n3)n2C)cc1	0	0	0	0	0	0
COc1ccccc1C(=O)NC(=S)N1CCc2ccccc21	0	0	0	0	0	0
O=S(=O)(Nc1nc2ccccc2nc1Nc1ccccc1Br)c1ccccc1	0	-	-	-	0	-
Cc1ccc(NCc2nc3ccccc3n2C)cc1C	0	46	0	0	0	-
O=C(CCn1c(=O)c2cccn2c2cccnc21)NCc1ccc(Cl)cc1	0	-	-	-	0	-
Oc1ccccc1-c1cc(-c2cccc(F)c2)n[nH]1	0	37.3	0	0	0	122.0
CC(C)C[C@H](NC(=O)[C@H](Cc1ccccc1)n1c(=O)[nH]c2ccccc2c1=O)C(=O)N1CCC[C@@H]1C(=O)O	0	0	0	0	0	0
CCS(=O)(=O)n1nc(-c2ccc(Cl)cc2)nc1SCc1ccccc1	0	19	0	0	0	60
C=CCn1c(SCC(=O)Nc2ccccc2C)nnc1-c1ccncc1	0	0	0	0	0	0
CCCN(CCC)CCNC(=O)Cn1cnc2sc(C)c(S(=O)(=O)N3CCN(c4ccccc4OC)CC3)c2c1=O	0	-	-	-	0	-
Cc1cc(C(=O)Cn2ncc(Cl)c(Cl)c2=O)c(C)n1CC(F)(F)F	45µM	24	0	0	0	0
Cc1ccccc1-c1cc(C(=O)NCc2ccco2)n(CC2CC(c3cccnc3)=NO2)n1 (stereo not drawn)	18µM	-	-	-	0	-
COc1ccc(CNCCC(c2ccc3c(c2)OCO3)c2ccccc2OC)cc1 (stereo not drawn)	0	-	-	-	0	-
SMILES	Sm TGR inh	Cycloheximide cs	LmPK inhibitor	Giardia FBPA inh	Tb PYK inh	Shiga toxin inh
N#Cc1ccc(C(=O)CSc2n[nH]c(=O)n2Cc2ccco2)cc1	?	0	0	0	0	0
COCCn1nnnc1CN(CCCN1CCOCC1)Cc1cc2c(C)ccc(C)c2[nH]c1=O	12.6µM	0	0	0	0	0
O=C(NN/C(=N/S(=O)(=O)c1ccc(Cl)cc1)c1ccccc1)c1ccc(O)cc1	0	67.0	0	0	0	56.2
O=C(O)c1ccccc1C(=O)Nc1c(-c2ccccc2)nc2ccccn12	0	27	0	0	0	0
O=[N+]([O-])c1ccccc1/C=N/NC1=NS(=O)(=O)c2ccccc21	0	0	0	0	0	0
O=C(CN(C(=O)Cn1nnc(-c2cccs2)n1)c1ccc2c(c1)OCCO2)NCC1CCCO1 (stereo not drawn)	0	0	0	0	0	0
c1ccc(OCc2nnc(-c3ccccc3)o2)cc1	0	26	0	0	0	118
O=C(O)c1cccc2c1C(=O)c1ccccc1C2=O	0	0	0	0	0	0
CC(=O)Nc1ccc(NC(=O)CSc2nnc(-c3ccc4c(c3)OCO4)o2)cc1	-	-	-	-	0	-
